Common to all, as to experiment: Confirmatory Screen for Target Class Profiling of Small Molecule Inhibitors of Methyltransferases (AID 1745852); on activity change, negative = inhibition: on the % scale 0 is the no-effect control and ±100 the full control effect
The target of experiment [1] is Catechol O-methyltransferase (Homo sapiens) (UniProt P21964). The note with it: MTase-Glo luminescence, SAH detection, recombinant enzyme; measured here: COMT max response; stronger effect = lower value.
Experiment [2] addresses Guanidinoacetate N-methyltransferase (Homo sapiens) (UniProt Q14353). The conditions noted are these: activity change, negative = inhibition: at 57.3 µM (top of the series) unless noted.
Experiment [3] addresses Nicotinamide N-methyltransferase (Homo sapiens) (UniProt P40261). The conditions noted are these: MTase-Glo luminescence, SAH detection, recombinant enzyme; measured here: NNMT max response; stronger effect = lower value.
Experiment [4] deals with Phenylethanolamine N-methyltransferase (Homo sapiens) (UniProt P11086). The note with it: MTase-Glo luminescence, SAH detection, recombinant enzyme; measured here: PNMT max response; stronger effect = lower value.

SMILES strings stand for the structures. Activity calls are given as the source filed them. The call rests on the fitted dose curve.

The source of these data is PubChem BioAssay (NCATS).
Potency means the concentration at half of the fitted maximal effect.

Catechol O-methyltransferase (Homo sapiens), sequence (P21964 whole entry, looked up): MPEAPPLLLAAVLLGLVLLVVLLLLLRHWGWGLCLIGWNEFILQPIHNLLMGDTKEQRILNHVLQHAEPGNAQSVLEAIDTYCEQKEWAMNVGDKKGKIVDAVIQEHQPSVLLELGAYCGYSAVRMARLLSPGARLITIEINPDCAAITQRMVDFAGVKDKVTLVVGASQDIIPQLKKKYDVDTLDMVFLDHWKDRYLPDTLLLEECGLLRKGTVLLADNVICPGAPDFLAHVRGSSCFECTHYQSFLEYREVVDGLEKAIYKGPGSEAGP
Nicotinamide N-methyltransferase (Homo sapiens), sequence (P40261 whole entry, looked up): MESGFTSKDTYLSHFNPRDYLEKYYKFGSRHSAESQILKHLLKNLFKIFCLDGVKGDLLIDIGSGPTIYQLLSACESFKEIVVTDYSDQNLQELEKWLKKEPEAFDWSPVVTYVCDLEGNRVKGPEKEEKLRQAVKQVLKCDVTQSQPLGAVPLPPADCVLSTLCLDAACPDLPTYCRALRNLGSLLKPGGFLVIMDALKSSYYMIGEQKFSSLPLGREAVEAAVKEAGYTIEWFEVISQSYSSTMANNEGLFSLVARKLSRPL
Phenylethanolamine N-methyltransferase (Homo sapiens), sequence (P11086 whole entry, looked up): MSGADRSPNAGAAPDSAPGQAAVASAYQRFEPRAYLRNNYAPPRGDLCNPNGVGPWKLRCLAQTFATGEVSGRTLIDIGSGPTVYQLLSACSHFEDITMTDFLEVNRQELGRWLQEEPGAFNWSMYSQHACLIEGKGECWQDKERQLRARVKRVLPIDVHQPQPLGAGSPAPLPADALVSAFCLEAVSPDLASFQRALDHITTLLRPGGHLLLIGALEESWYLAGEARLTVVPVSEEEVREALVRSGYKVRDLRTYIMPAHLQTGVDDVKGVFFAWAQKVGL

As for `CC(C)Cn1c(=O)c2ccccc2n2c(CCC(=O)N3CCN(c4ccc(F)cc4)CC3)nnc12`, the activity is -4.42% in experiment [1], -55.7% in experiment [3] and -6.74% in experiment [4]. Also, the activity change, negative = inhibition in experiment [2] was 2.04%.

Turning to `COc1ccc(NC(=O)C(C)(C)Oc2nn(CC3CC3)c3ccc(CN4CCCC4)cc23)cc1`, the activity is 8.52% in experiment [1], 5.5% in experiment [3] and 9.18% in experiment [4]. Further, in experiment [2], the activity change, negative = inhibition worked out at 9.81%.

As for `CN1C(=O)C(c2ccccc2)CC12CCN(c1ccnc(N)n1)CC2` (stereo unspecified), the activity amounted to 6.59% in experiment [1], 7.63% in experiment [3] and 10.4% in experiment [4]. For the same compound, the activity change, negative = inhibition in experiment [2] turned out to be 9.95%.

On to `Cc1ccc(-c2ccc(N)nc2)c2cccnc12`, for which the results for the activity in experiment [1], in experiment [3] and in experiment [4] were -62.1%, -2.78% and 1.29%, respectively. In addition, the activity change, negative = inhibition in experiment [2] came to 1.37%.

In the case of `COc1ccc2nc([C@H]3CCN(C4CCCCC4)C3)[nH]c2c1`, the activity is -5.45% in experiment [1], -3.99% in experiment [3] and -4.21% in experiment [4]. Moreover, the activity change, negative = inhibition in experiment [2] was 4.16% [at 85.7 µM].

For the compound `COc1cccc(CNC(=O)c2sc(=S)n3c2[nH]c(=O)c2cc4c(cc23)OCO4)c1`, the activity is -25.7% in experiment [1], -43.7% in experiment [3] and -28% in experiment [4]. In addition, the Potency in experiment [2] was 42.9 µM (active).

On to `COc1ccc(NC(=O)CCc2ccnc(N3CCCC3)c2)c(OC)c1`, for which the activity in experiment [1] was -5.64%; in experiment [3], -4.13%; in experiment [4] it was -2.38%. The activity change, negative = inhibition in experiment [2] was -3.43%.

Take `COCCNc1cc(-c2noc([C@@H]3CCCN3CC(C)C)n2)ccn1`: the activity in experiment [1] was 3.05%; in experiment [3], -4.35%; in experiment [4] it was 2.32%. The activity change, negative = inhibition in experiment [2] turned out to be 1.02% [at 85.7 µM].

`COc1ccc(-c2n[nH]n3c2nc(=O)c2ccc(C(=O)NCc4ccc(OC)c(OC)c4)cc23)cc1`: the activity in experiment [1] is -3.17%; in experiment [3] it was 0.962%; in experiment [4] it was 0.793%. Moreover, the activity change, negative = inhibition in experiment [2] was 0.217%.

Turning to `CCc1ccc(NS(=O)(=O)c2ccc3c(c2)n(C)c(=O)n3C)cc1`, the activity is 4.08% in experiment [1], -40.6% in experiment [3] and -1.22% in experiment [4]. For the same compound, the activity change, negative = inhibition in experiment [2] amounted to 0%.

On to `CC(C)Cn1c(=O)c2ccccc2n2c(CCC(=O)N3CCN(c4cccc(Cl)c4)CC3)nnc12`, for which the activity in experiment [1] was -1.89%; in experiment [3] it was -35.8%; in experiment [4] it was -10.3%. The activity change, negative = inhibition in experiment [2] is 1.7%.

Regarding `Cc1noc2c(NC3CCN(C)CC3)cc(-c3cccs3)nc12`, the activity was 7.59% in experiment [1], 0.3% in experiment [3] and -6.76% in experiment [4]. In addition, the activity change, negative = inhibition in experiment [2] came to 13.7% [at 85.7 µM].

As to `COc1ccc(CN2C(=O)c3cc4ccccc4n3CC2(C)C(=O)NCc2ccccc2)cc1OC` (stereo unspecified), the activity in experiment [1] was 4.11%; in experiment [3], -57.8%; in experiment [4], 1.95%. The activity change, negative = inhibition in experiment [2] was found to be 0%.

For `CC(C)Cn1c(=O)c2ccccc2n2c(CCC(=O)N3CCN(c4ccccc4F)CC3)nnc12`, the results for the activity in experiment [1], in experiment [3] and in experiment [4] were 2.07%, -58.2% and -8.56%, respectively. The activity change, negative = inhibition in experiment [2] amounted to 0%.

For the compound `O=C(CCc1nnc2n(Cc3ccccc3Cl)c(=O)c3ccccc3n12)N1CCC(N2CCCCC2)CC1`, the activity is 0% in experiment [1], -1.92% in experiment [3] and 0% in experiment [4]. Besides, the activity change, negative = inhibition in experiment [2] was determined as 0.582%.

As to `O=C1c2ccccc2C(=O)c2cc(S(=O)(=O)NCCO)ccc21`, the activity is -11% in experiment [1], -0.735% in experiment [3] and -29.7% in experiment [4]. Moreover, the activity change, negative = inhibition in experiment [2] was found to be 0%.

Take `Cc1ccc(C2Nc3c(ccc(C(=O)O)c3C)C3C=CCC32)cc1` (stereo unspecified): the activity in experiment [1] was -3.41%; in experiment [3], -1.48%; in experiment [4], -1.34%. The Potency entry in experiment [2] is “inactive”.

As to `CN(C)c1nc2c(c(N3C[C@@H](CN4CCCC4)[C@@H](CO)C3)n1)CCCC2`, the figures for the activity in experiment [1], in experiment [3] and in experiment [4] were 4.35%, 3.39% and 3.79%, respectively. Further, the activity change, negative = inhibition in experiment [2] came to 2.26%.

As for `Cc1ccc(NC(=O)N2CCc3c(c4ccccc4n3CC3CC3)C2)cc1`, the activity in experiment [1] turned out to be 6.89%; in experiment [3] it was 5.96%; in experiment [4], 6.82%. The activity change, negative = inhibition in experiment [2] came out at 14.5%.
